From PubChem BioAssay AID680 (PCMD, 2007)
Screen size: about 62,000 compounds; about 120 (0.19%) were called active. Cut-off read from the data, not from the text of the source: active = inhibition above about 20% (passing the limit was not always enough); inactive = the rest. For the sample, actives were picked, then their nearest neighbours and some compounds at random.

Biological target: Coagulation factor XI (Homo sapiens) (UniProt P03951)
Experiment: FXIa protease inhibitors in compound pools, primary screen, biochemical, 10-compound mixtures (AID 680);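 note: each value is inhibition by a whole ten-compound pool holding the compound; 0% = enzyme with no mixture and 100% = wells lacking enzyme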
Conditions: purified FXIa, fluorogenic substrate, pooled mixtures; at 5 µM; hits give high values

Sequence of Coagulation factor XI (Homo sapiens) (P03951 19-387 limits assumed): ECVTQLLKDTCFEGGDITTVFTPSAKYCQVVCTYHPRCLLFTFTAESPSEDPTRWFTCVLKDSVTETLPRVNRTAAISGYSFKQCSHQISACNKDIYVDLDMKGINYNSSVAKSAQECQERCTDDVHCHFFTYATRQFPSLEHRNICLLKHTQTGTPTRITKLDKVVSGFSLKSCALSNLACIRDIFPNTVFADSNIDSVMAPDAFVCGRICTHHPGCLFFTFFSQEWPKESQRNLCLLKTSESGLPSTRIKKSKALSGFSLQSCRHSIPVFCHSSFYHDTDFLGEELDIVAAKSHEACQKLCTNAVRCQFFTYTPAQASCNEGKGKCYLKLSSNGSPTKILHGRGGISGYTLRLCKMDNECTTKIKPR
Sequence of Coagulation factor XI (Homo sapiens) (P03951 388-625 limits assumed): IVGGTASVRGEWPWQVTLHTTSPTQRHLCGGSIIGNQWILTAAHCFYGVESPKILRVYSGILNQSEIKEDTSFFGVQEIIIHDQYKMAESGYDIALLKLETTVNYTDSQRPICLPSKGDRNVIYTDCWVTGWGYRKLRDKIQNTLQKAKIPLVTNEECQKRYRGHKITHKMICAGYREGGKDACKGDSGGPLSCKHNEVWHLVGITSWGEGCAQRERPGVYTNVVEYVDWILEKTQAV

Compound	inhibition
OCCCNC(c1ccccc1)c1ccc(O)cc1 (configuration not stated)	7.84% (inactive)
COc1cccc(-n2cc3c(c2-c2ccccc2)c(=O)n(C)c(=O)n3C)c1	3.95% (inactive)
O=C(O)CN(Cc1ccco1)S(=O)(=O)c1ccccc1	2.68% (inactive)
CN(C)CCNC(CC(=O)Nc1ccc(Cl)c(Cl)c1)C(=O)O (configuration not stated)	0.68% (inactive)
CCC(C)Sc1nnc(-c2c[nH]c3ccccc23)n1CCOC (configuration not stated)	4.33% (inactive)
NC(=O)COc1ccc2c3c(c(=O)oc2c1)CCCCC3	-3.05% (inactive)
CCc1c(C)nc2ncnn2c1N1CCC(C(=O)NCc2ccc3c(c2)OCO3)CC1	8.05% (inactive)
C=C(C)COc1ccc(-c2n[nH]c(C)c2-c2ccccc2OC)c(O)c1	21.4% (active)
O=C(NCCCN1CCN(c2ccccc2F)CC1)C1CCC(=O)N1C1CCCCC1 (configuration not stated)	0.475% (inactive)
CCC(=O)c1ccc(OCC(O)CN2C(=O)NC(C)(C)C2=O)cc1 (configuration not stated)	11.4% (inactive)
COc1ccc(-c2n[nH]c(C)c2-c2ccc(OC)c(OC)c2)c(O)c1	5.75% (inactive)
O=C(CSc1nnc2scc(-c3ccc(F)cc3)n12)NCc1ccco1	2.54% (inactive)
O=C(Nc1ccc(-c2nnc(-c3ccccc3)o2)cc1)C1CCCO1 (configuration not stated)	9.26% (inactive)
Cc1cc(C(=O)N2CCN(c3ccccn3)CC2)c(C)o1	8.12% (inactive)
CCOC(=O)c1cc2sccc2n1Cc1ccc(C#N)cc1	0.72% (inactive)
CCn1cc(C(=O)NCC2CCCO2)c(=O)c2cc(S(=O)(=O)N3CCCCC3)ccc21 (configuration not stated)	2.28% (inactive)
Cc1cc(NC(=O)CN2CCCCC2C)nc2c1c(=O)oc1ccccc12 (configuration not stated)	11.6% (inactive)
COC(=O)CN(c1cccc(C(C)=O)c1)S(C)(=O)=O	2.59% (inactive)
O=C(c1cccc2ccccc12)N1CCN(c2ccccc2F)CC1	-1.32% (inactive)
Cc1cc(C)c(C#N)c(SCc2[nH]nc3c2C(c2ccccc2)C(C#N)=C(N)O3)n1 (configuration not stated)	1.67% (inactive)
O=C(CSc1nnc(-c2ccco2)n1Cc1ccccc1)NC(=O)NCc1ccco1	2.1% (inactive)

Compound	inhibition
COC(=O)CNS(=O)(=O)c1ccc(Cc2ccc(S(=O)(=O)NCC(=O)OC)cc2)cc1	13.4% (inactive)
Cc1cc(C)c2c(n1)nn1c(-n3ccnc3)cc(C)nc21	4.82% (inactive)
CCOC(=O)C1CCN(C(=O)Cc2c(C(=O)O)[nH]c3ccccc23)CC1	6.1% (inactive)
CC1(C)Oc2ccc(C(=O)N3CCOCC3)cc2N(CC(=O)Nc2ccccc2)C1=O	7.31% (inactive)
Cn1c(NC(=O)c2ccco2)c(-c2ccccc2Cl)c(=O)c2ccccc21	7.49% (inactive)
O=C(O)c1ccc(F)c(S(=O)(=O)Nc2ccccc2)c1	7.12% (inactive)
COC(C)(C)[C@]12CC(O)(C(C)C)ON1[C@H]1CCCCC1N2O (some centres not stated)	-9.49% (inactive)
CCN(CC)CCN1C(=O)C(=O)/C(=C(/O)c2ccccc2)C1c1ccccc1F (configuration not stated)	4.21% (inactive)
COc1ccc(Cn2c(=O)sc3ccccc32)cc1OC	-0.795% (inactive)
COc1cccc2c(=O)n(CC(=O)N3CCCCCC3)ccc12	-15.3% (inactive)
Cc1nc2nc3c(cn2n1)C(=O)CC(c1ccccc1)C3 (configuration not stated)	1.31% (inactive)
O=C(CSc1nc2c(cnn2-c2ccc(F)cc2)c(=O)[nH]1)N1CCCCCC1	2.05% (inactive)
CCN(c1ccccc1)S(=O)(=O)c1ccc(N)cc1	0.065% (inactive)
CC(C)(C)NC(=O)C(c1ccncc1)N(C(=O)CNC(=O)c1ccco1)c1ccc2c(c1)OCO2 (configuration not stated)	8.32% (inactive)
CCOC(=O)c1c(-n2cnnn2)sc(C)c1C	13.6% (inactive)
CCOC(=O)N1CCC(NC(=O)C(C)n2c3ccccc3c3cnn(C)c(=O)c32)CC1 (configuration not stated)	-52.1% (inactive)
COc1cccc(Nc2ncccc2C(=O)O)c1	5.89% (inactive)
O=C(CC1(O)C(=O)N(CN2CCOCC2)c2ccccc21)c1ccccc1 (configuration not stated)	4.51% (inactive)
CCOC(=O)C1CCN(C(=O)COc2cc(C)c(Br)c(C)c2)CC1	-1.91% (inactive)
Cn1c(SCC(=O)OC2CCCCC2)nnc1-c1ccc(S(=O)(=O)N2CCCC2)cc1	-4.25% (inactive)
Cc1cc(C)cc(N(CC(=O)NCC2CCCO2)S(=O)(=O)c2c(C)noc2C)c1 (configuration not stated)	12.7% (inactive)

Compound	inhibition
CCOC(=O)NC(C(F)(F)F)(C(F)(F)F)P(=O)(c1ccccc1)c1ccccc1	22.6% (active)
O=C(Nc1ccccc1)N(Cc1cccnc1)Cc1ccco1	9.03% (inactive)
COC(=O)[C@@H](NC(=O)NCc1cccc(OC)c1)C(C)C	-1.25% (inactive)
Cc1ccc(S(=O)(=O)N2CCC(C(=O)OCC(=O)N3CC(=O)Nc4ccccc43)CC2)cc1	-8.9% (inactive)
CCc1nnc(NC(=O)c2cccs2)s1	5.55% (inactive)
CCCc1nc(N)nc2c1C(=O)CC(C)(C)C2	-0.555% (inactive)
CN1CCN(C(=O)c2ccc(NS(=O)(=O)c3ccccc3)cc2)CC1	1.27% (inactive)
COc1ccc(-c2c(C)nn3c(N4CCC(C(=O)N5CCCCC5)CC4)cc(C)nc23)cc1OC	8.56% (inactive)
CN1CCN(c2cc(=O)n(-c3ccc(Cl)cc3)c(=O)[nH]2)CC1	-10.3% (inactive)
Cn1c(-c2ccc(F)cc2)cnc1SCC(=O)NCc1ccco1	-1.83% (inactive)
COC(=O)c1ccc(CN(c2ccccc2OC)S(=O)(=O)c2cccs2)o1	-7.66% (inactive)
COc1ccccc1Cn1c(=S)[nH]c2cc(C(=O)N3CCN(C)CC3)ccc2c1=O	5.3% (inactive)
COc1cc2cc(CN(CCN3CCCC3)C(=O)Nc3ccccc3Cl)c(=O)[nH]c2cc1OC	2.35% (inactive)
O=C(NC1CCCCC1)N1CCc2[nH]c3ccccc3c2C1	7.75% (inactive)
C=CCN(c1ccc(C(N)=O)cc1)S(C)(=O)=O	9.34% (inactive)
Cc1cccc2c1N(CC(=O)OC(C)C)C(=O)C2=O	1.41% (inactive)
O=C(Nc1cccc(-c2nnc(-c3ccccc3)o2)c1)C1CCCO1 (configuration not stated)	-7.16% (inactive)
CCn1c(SCCC(C)C)nnc1-c1c[nH]c2ccccc12	27.8% (active)
O=C(Cn1nnc(-c2ccc(CN3CCOCC3)cc2)n1)NC1CCCCC1	4.01% (inactive)
Cc1csc(NC(=O)NC2(C(F)(F)F)Oc3ccccc3O2)n1	0.345% (inactive)
